Measurements reported in PubChem BioAssay (NCI).
This is part of a sample that, as a whole, favours compounds with a hit. Of some 83,000 tested, about 20% had one in any assay.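 How to read the values: 0–100, growth inhibition (40 = 60% inhibited); 0, no net growth; -100 to 0, cell death (-40 = 40% of starting cells died; -100 = all dead).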 Active and inactive are the calls of the source. The calls were made as follows: active = growth percent below 10; inactive = the rest.

What was measured:
Assay in all cases: NCI-60 one-dose screen, 48 h (100 = growth as untreated, 0 = no growth, -100 = all killed)
Settings in all cases: 10 µM unless noted
T-47D breast = test system: T-47D breast
BT-549 breast = test system: BT-549 breast
MDA-MB-435 melanoma = test system: MDA-MB-435 melanoma
SW-620 colon = test system: SW-620 colon
MCF7 breast = test system: MCF7 breast
HCT-116 colon = test system: HCT-116 colon
HCC-2998 colon = test system: HCC-2998 colon
KM12 colon = test system: KM12 colon
MDA-MB-468 breast = test system: MDA-MB-468 breast

Measured: growth

Cc1ccc(Cc2cnc(NC(=O)c3ccc(/C=C4\SC(=S)N(C)C4=O)cc3)s2)cc1
active: MDA-MB-435 melanoma -18.7% | MDA-MB-468 breast 4.76%
inactive: T-47D breast 23.9% | BT-549 breast 37.9% | SW-620 colon 35.8% | MCF7 breast 19.6% | HCT-116 colon 22.7% | HCC-2998 colon 41.1% | KM12 colon 11.2%

COc1cc2c(c(OC)c1OC)C(=O)CC(c1cccc(NC(=O)c3cc([N+](=O)[O-])ccc3Cl)c1)O2 (centres undefined)
active: BT-549 breast -11% | SW-620 colon -6.32% | HCT-116 colon -66.1% | KM12 colon -54.7%
inactive: T-47D breast 23.6% | MDA-MB-435 melanoma 28.5% | MCF7 breast 11.7% | HCC-2998 colon 33%

c1ccc(-c2csc(Nc3cccc(Nc4nc(-c5ccccc5)cs4)c3)n2)cc1
inactive: T-47D breast 24% | BT-549 breast 31.7% | MDA-MB-435 melanoma 44.7% | SW-620 colon 66.2% | MCF7 breast 15.6% | HCT-116 colon 40% | HCC-2998 colon 35.5% | MDA-MB-468 breast 39.2%
active: KM12 colon 1.06%

C#C[C@]1(O)CC[C@H]2[C@@H]3CC=C4c5sc(-c6ccc(O)c(O)c6)nc5CC[C@]4(C)[C@H]3CC[C@@]21C
active: T-47D breast -25.7% | BT-549 breast -93.3% | MDA-MB-435 melanoma -62.3% | SW-620 colon -76.6% | MCF7 breast -72.8% | HCT-116 colon -88.8% | HCC-2998 colon -83.9% | KM12 colon -76.3% | MDA-MB-468 breast -71.7%

Cc1cc2c(cc1Cl)C(=O)/C(=C/c1ccc(F)cc1)O2
inactive: T-47D breast 69.1% | BT-549 breast 85% | MDA-MB-435 melanoma 106% | SW-620 colon 111% | MCF7 breast 37.9% | HCT-116 colon 73.5% | HCC-2998 colon 117% | KM12 colon 92.7%

CC1(C)CC[C@]2(C(=O)O)CC[C@]3(C)C(=CCC4[C@@]5(C)C[C@@H](O)[C@@H]6OC(c7ccco7)OC[C@@]6(C)C5CC[C@]43C)C2C1 (some centres undefined)
active: MDA-MB-468 breast 8.23%
inactive: T-47D breast 46.4% | BT-549 breast 13.9% | MDA-MB-435 melanoma 12.2% | SW-620 colon 23.6% | MCF7 breast 21% | HCT-116 colon 11.8% | HCC-2998 colon 34% | KM12 colon 17.3%

COc1ccc(-c2ccnc(SCc3cc4cc(Cl)ccc4[nH]c3=O)n2)cc1
inactive: T-47D breast 62.1% | MDA-MB-435 melanoma 68.5% | SW-620 colon 69.1% | MCF7 breast 73% | HCT-116 colon 26.6% | HCC-2998 colon 100% | KM12 colon 94.7%
active: BT-549 breast -18.5%

O=C(CN1C(=O)/C(=C/c2ccccc2F)SC1=S)N1CCOCC1
inactive: T-47D breast 61.4% | BT-549 breast 111% | MDA-MB-435 melanoma 94.1% | SW-620 colon 32.6% | MCF7 breast 35.3% | HCT-116 colon 45.3% | HCC-2998 colon 116% | KM12 colon 99.1%
active: MDA-MB-468 breast -7.25%

CC(=O)/C=C/c1cccc2c1C(=O)NC(C)(c1cc3cc(Br)ccc3oc1=O)N2 (centres undefined)
inactive: T-47D breast 32% | MDA-MB-435 melanoma 42.3% | SW-620 colon 32.3% | MCF7 breast 13.4% | HCT-116 colon 15.1% | HCC-2998 colon 23.3% | KM12 colon 25.3%
active: BT-549 breast -8.15%

CN(C)c1nc(NCCNS(=O)(=O)c2ccc(C3=Nc4c(N)nc(N)nc4NC(c4ccc(Cl)cc4)C3)cc2)nc(Nc2ccc(F)cc2)n1 (centres undefined)
inactive: T-47D breast 33.8% | BT-549 breast 15.4% | MDA-MB-435 melanoma 32.3% | SW-620 colon 33.4% | HCT-116 colon 15.3% | KM12 colon 19.4%
active: MCF7 breast 2.35% | HCC-2998 colon -0.0718%

C=C1CCC2C3(C)COC(c4cc(F)cc(F)c4)OC3CCC2(C)C1CC(O)C1=CCOC1=O (centres undefined)
inactive: T-47D breast 40.5% | MDA-MB-435 melanoma 60% | MCF7 breast 15.3% | HCC-2998 colon 45.8% | KM12 colon 60.5% | MDA-MB-468 breast 70.7%
active: BT-549 breast -12.9% | SW-620 colon -44.2% | HCT-116 colon -33.8%

COc1cc2c(c(OC)c1OC)C(=O)CC(c1cccc(NC(=O)c3cc(NC(=O)[C@H](CO)NC(=O)OC(C)(C)C)ccc3Cl)c1)O2 (some centres undefined)
inactive: T-47D breast 13.5% | MDA-MB-435 melanoma 10.1% | SW-620 colon 44% | MCF7 breast 12.2% | HCT-116 colon 14.4% | HCC-2998 colon 73% | KM12 colon 14.5% | MDA-MB-468 breast 19.8%
active: BT-549 breast -3.14%

O=c1oc2ccccc2cc1-c1csc(N2N=C(c3ccccc3)CC2c2ccc(N3CCOCC3)cc2)n1 (centres undefined)
inactive: T-47D breast 91.6% | BT-549 breast 118% | MDA-MB-435 melanoma 110% | SW-620 colon 106% | MCF7 breast 86.5% | HCT-116 colon 109% | HCC-2998 colon 121% | KM12 colon 103% | MDA-MB-468 breast 99.7%

CN(C)c1nc(NCCNS(=O)(=O)c2ccc(C(=O)/C=C/c3ccc(C(F)(F)F)cc3)cc2)nc(Nc2ccc(F)cc2)n1
inactive: T-47D breast 15.7%
active: BT-549 breast -71.2% | MDA-MB-435 melanoma -81.1% | SW-620 colon -77.1% | MCF7 breast -78.6% | HCT-116 colon -59.1% | HCC-2998 colon -95.7% | KM12 colon -78.9% | MDA-MB-468 breast -23.6%

Cc1cc2c(cc1Cl)C(=O)/C(=C/c1ccccc1)O2
inactive: MDA-MB-435 melanoma 19.7% | SW-620 colon 33.9% | MCF7 breast 17.5% | HCT-116 colon 18.1% | HCC-2998 colon 63.6% | KM12 colon 17.8%
active: T-47D breast -22.8% | BT-549 breast -3.52% | MDA-MB-468 breast 0.644%

O=C(N=Nc1c(O)[nH]c2ccc(Cl)cc12)c1ccc2nc(-c3ccccc3)[nH]c2c1
inactive: T-47D breast 30.1% | BT-549 breast 109% | MDA-MB-435 melanoma 79.7% | SW-620 colon 17.8% | HCT-116 colon 59.4% | HCC-2998 colon 10.3% | KM12 colon 91.2%
active: MCF7 breast 4.1% | MDA-MB-468 breast -31.3%

COC(=O)/C=C/c1cccc2c1C(=O)NC(C)(c1cc3cc4ccccc4cc3oc1=O)N2 (centres undefined)
inactive: T-47D breast 71.8% | BT-549 breast 45.2% | MDA-MB-435 melanoma 76.1% | SW-620 colon 54.3% | MCF7 breast 47.2% | HCT-116 colon 44.5% | HCC-2998 colon 68.5% | KM12 colon 53.7% | MDA-MB-468 breast 41%

CCCCNC(=S)Nc1ccc(OCc2nc3ccccc3[nH]2)cc1
inactive: T-47D breast 45.3% | BT-549 breast 65.9% | MDA-MB-435 melanoma 49.6% | SW-620 colon 91.5% | MCF7 breast 46.5% | HCT-116 colon 63.7% | HCC-2998 colon 59.6% | MDA-MB-468 breast 69.6%
active: KM12 colon 1.01%

N/C(=N\c1nc2ccccc2s1)NC(=O)Nc1c(Cl)cccc1Cl
active: MDA-MB-435 melanoma -17.9% | MDA-MB-468 breast -4.05%
inactive: T-47D breast 18% | BT-549 breast 37.3% | SW-620 colon 25.6% | MCF7 breast 15.6% | HCT-116 colon 22.7% | HCC-2998 colon 68.6% | KM12 colon 21.4%

Cc1ccccc1[C@H]1C(C(=O)c2ccc(Cl)cc2)C2(N[C@@H]1c1ccccc1)C(=O)Nc1ccccc12 (some centres undefined)
active: T-47D breast 4.15% | BT-549 breast -66% | MDA-MB-435 melanoma -62.2% | SW-620 colon 0.765% | MCF7 breast -31.7% | HCT-116 colon -84% | HCC-2998 colon -41.1% | KM12 colon -30.8% | MDA-MB-468 breast -25.6%

NC(=S)Nc1cccc(NC(N)=S)c1
inactive: T-47D breast 86.8% | BT-549 breast 115% | MDA-MB-435 melanoma 97.3% | SW-620 colon 107% | MCF7 breast 91.7% | HCT-116 colon 107% | HCC-2998 colon 117% | KM12 colon 87.6% | MDA-MB-468 breast 86.5%

CN1CCN(/C(=N\c2sc(-c3ccccc3)nc2-c2ccccc2)c2ccccc2)CC1
inactive: T-47D breast 76.2% | BT-549 breast 77.5% | MDA-MB-435 melanoma 79.7% | SW-620 colon 79.5% | MCF7 breast 75.1% | HCT-116 colon 54.4% | HCC-2998 colon 77.5% | KM12 colon 24.5% | MDA-MB-468 breast 71.6%

CCCSc1nc(NCCc2c[nH]c3ccccc23)c(C#N)c(-c2ccccc2)n1
inactive: T-47D breast 16.1% | BT-549 breast 89.3% | MDA-MB-435 melanoma 83.4% | SW-620 colon 56.9% | MCF7 breast 24.9% | HCT-116 colon 32% | HCC-2998 colon 59.9% | KM12 colon 42.1% | MDA-MB-468 breast 53.8%

Cc1ccc(S(=O)(=O)c2nc(S(=O)(=O)c3ccc(C)cc3)c(N3CCC(O)CC3)s2)cc1
active: MDA-MB-468 breast -20.7%
inactive: T-47D breast 60.1% | BT-549 breast 49.5% | MDA-MB-435 melanoma 16.8% | SW-620 colon 44.7% | MCF7 breast 43.4% | HCT-116 colon 53.7% | HCC-2998 colon 90.6% | KM12 colon 72.6%

CC1(C)CC[C@]2(C(=O)Nc3ccc(F)cc3)CC[C@]3(C)C(=CCC4[C@@]5(C)C[C@@H](O)[C@H](O)[C@@](C)(CO)C5CC[C@]43C)C2C1 (some centres undefined)
active: MCF7 breast 7.64% | MDA-MB-468 breast 7.26%
inactive: T-47D breast 15.5% | BT-549 breast 33.2% | MDA-MB-435 melanoma 39.9% | SW-620 colon 59.4% | HCT-116 colon 17.2% | HCC-2998 colon 36% | KM12 colon 30.1%

CC(=O)Nc1ccc(C(=O)NC(=S)Nc2ccc(S(N)(=O)=O)cc2)cc1
inactive: T-47D breast 73.8% | BT-549 breast 94.4% | MDA-MB-435 melanoma 97.5% | SW-620 colon 98% | MCF7 breast 93% | HCT-116 colon 99.4% | HCC-2998 colon 97.2% | KM12 colon 97.5% | MDA-MB-468 breast 80.2%
